Drawing on PubChem BioAssay (Tox21), this text covers Potency, outcome and activity change, positive = activation for 8 compounds.

The nature of assay [1]: qHTS assay to identify small molecule antagonists of the constitutive androstane receptor (CAR) signaling pathway - cell viability counter screen (AID 1224837). Further: nearly all actives have a fitted effect of over 45% in size. Summed up: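 Using CellTiter-Fluor, viability is scored in HepG2 cells stably carrying hCAR and a 2.2kb CYP2B6 reporter after 23 hr compound exposure across 15 concentrations, with CITCO present at 50 nM.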
The target of assay [2] is Nuclear receptor subfamily 1 group I member 3 (Homo sapiens) (UniProt Q14994). In words: qHTS assay to identify small molecule antagonists of the constitutive androstane receptor (CAR) signaling pathway (AID 1224838).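 Further: HepG2 cells stably expressing hCAR with CYP2B6 luciferase reporter stimulated by CITCO; nearly all actives have a fitted effect of over 40% in size.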 Summed up:
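Reporter luminescence was quantified after 24 h exposure of hCAR/CYP2B6-2.2kb double-stable HepG2 cells to compounds at 15 concentrations in the presence of 50 nM CITCO final.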

For assay [3] the target is unchanged. In words: qHTS assay to identify small molecule agonists of the constitutive androstane receptor (CAR) signaling pathway (AID 1224839). Further: nearly all actives have a fitted effect of over 15% in size. Further: potency means the concentration at half of the fitted maximal effect. Summed up: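 Luminescence read-out (ONE-Glo, 30 min, room temperature) from double-stable HepG2-CYP2B6-hCAR cells exposed 24 h to 15-point compound series in presence of 0.75 uM PK11195 final.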
Assay [4] is described as follows: qHTS assay to identify small molecule antagonists of the estrogen related receptor signaling pathway with the pleiotropic PPARgamma coactivator (PGC) from Tox21 10K library - cell viability counter screen (AID 1224840; active means well fitted cell-killing curve with a large enough effect in the repeat runs, not every such curve was filed as active; further: nearly all actives have a fitted effect of over 40% in size). Summed up: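 Here the PGC/ERR cells serve as a cytotoxicity control: they are exposed to compounds for 17.5 hours at 37 C, and live-cell signal is quantified using CellTiter-Fluor fluorescence.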

Assay [5] has as its target Thyrotropin receptor (Homo sapiens) (UniProt P16473). Nature of the assay: qHTS assay to identify small molecule agonists of the thyroid stimulating hormone receptor (TSHR) signaling pathway (AID 1224843; calls by dose curve; further: nearly all actives have a fitted effect of over 45% in size). In outline:
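TSHR-HEK293 cells in agonist mode, 30 min room-temperature step, then cAMP measured by competitive HTRF (cAMP-d2 with anti-cAMP cryptate) after 1 h at room temperature. Tested at 15 concentrations in triplicate.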

Assay [6] can be described thus: qHTS assay to identify small molecule agonists of the hypoxia (HIF-1) signaling pathway - cell viability counter screen (AID 1224844; calls by dose curve; further: nearly all actives have a fitted effect of over 50% in size). In outline:
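Multiplexed with the HRE beta-lactamase assay, this viability read used CellTiter-Glo luminescence (30 min, RT) on HRE-bla ME-180 cells treated 17 hrs with compounds in 0.5% dialyzed FBS medium.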

The nature of assay [7]: qHTS assay to identify small molecule agonists of H2AX (AID 1224845; active means well fitted activation curve with a large enough effect in the signal ratio in the repeat runs, not every such curve was filed as active; the % refers to the signal ratio). In outline:
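Wild-type CHO-K1 cells, plated overnight, exposed 3hr at 37C to 15 concentrations (0.76% DMSO final). Lysed, then HTRF anti-pH2AX (S139) cryptate and anti-H2AX-d2 antibodies, 24 hr room temperature; 665/620 nm emission read.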

A short description of assay [8]: qHTS assay to identify small molecule agonists of the hypoxia (HIF-1) signaling pathway (AID 1224846; active means well fitted activation curve with a large enough effect in the signal ratio in the repeat runs, not every such curve was filed as active; the % refers to the signal ratio). In outline: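 Hypoxia-pathway activation was scored as increased beta-lactamase from an HRE-controlled reporter in ME-180 cells; plated at 2,000 cells per well with 0.5% dialyzed FBS, they were exposed 17 hrs to compounds and then given CCF4-AM.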
Assay [9] is described as follows: qHTS assay to identify small molecule agonists of H2AX - cell viability counter screen (AID 1224847; calls by dose curve; further: top concentration of the series differs between compounds; nearly all actives have a fitted effect of over 30% in size). In outline:
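CHO-K1 wt, 1000 cells/well, o/n 37C; cpds 15 conc, 3 h 37C, 0.76% DMSO; CellTiter-Glo, 30 min RT, luminescence.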

Assay [10] is described as follows: qHTS RealTime-Glo MT Cell Viability Assay in HepG2 cells - 24 hour (AID 1224867). Further: nearly all actives have a fitted effect of over 50% in size. In outline: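 HepG2 cells (600/well) were dispensed with RealTime-Glo reagents, incubated 5 h at 37 °C, then treated with compounds in DMSO for up to 40 h. Nonlytic NanoLuc luminescence reflecting viable cells was read at each stated time point.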
Assay [11] can be described thus: qHTS RealTime-Glo MT Cell Viability Assay in HEK293 cells - 32 hour (AID 1224868). Further: top concentration of the series differs between compounds; nearly all actives have a fitted effect of over 50% in size. In outline:
(§1)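 HEK293 cells seeded with NanoLuc/prosubstrate reagent, rested 5 h at 37 C, then dosed and kept at 37 C up to 40 h. Nonlytic real-time luminescence from viable cells read at 0, 8, 16, 24, 32 and 40 h.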

The nature of assay [12]: A CellTox Green Cytotoxicity Assay to monitor cytotoxicity in HEK293 cells - 0 hour (AID 1224869). Further: nearly all actives have a fitted effect of over 50% in size. In outline:
(§2)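 Seeding of HEK293 cells together with cytotoxicity dye preceded a 5 h incubation at 37 C/5% CO2. Test compounds in DMSO were then added and fluorescence monitored across 40 h.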

The nature of assay [13]: qHTS RealTime-Glo MT Cell Viability Assay in HepG2 cells - 40 hour (AID 1224870). Further: nearly all actives have a fitted effect of over 50% in size. In outline:
(§3)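 HepG2 cells (600/well) mixed with RealTime-Glo MT reagent, settled 5 h at 37 C/5% CO2 before compound addition. Nonlytic NanoLuc luminescence from viable-cell prosubstrate reduction read repeatedly during 40 h treatment at 37 C.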

Assay [14] can be described thus: A CellTox Green Cytotoxicity Assay to monitor cytotoxicity in HEK293 cells - 40 hour (AID 1224871). Further: nearly all actives have a fitted effect of over 45% in size. Summed up:
as §2

Assay [15] is described as follows: qHTS RealTime-Glo MT Cell Viability Assay in HEK293 cells - 16 hour (AID 1224872). In outline:
as §1

Assay [16] in a line: qHTS RealTime-Glo MT Cell Viability Assay in HepG2 cells - 8 hour (AID 1224873). Further: nearly all actives have a fitted effect of over 55% in size. Summed up: as §3
Assay [17] can be described thus: qHTS assay to identify small molecule antagonists of the estrogen related receptor signaling pathway with the pleiotropic PPARgamma coactivator (PGC) from Tox21 10K library (AID 1224841; call rule not given here; further: potency means the concentration at half of the fitted maximal effect). Summed up: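 Each well held 2,000 PGC/ERR cells, pre-incubated six hours (37 C, 5% CO2). Test substances in DMSO were added by pin tool and left for 18 h at 37 C before luciferase detection by One-Glo.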

The nature of assay [18]: qHTS assay to identify small molecule agonists of the estrogen related receptor signaling pathway with the pleiotropic PPARgamma coactivator (PGC) from Tox21 10K library (AID 1224842). Further: nearly all actives have a fitted effect of over 15% in size. In outline: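 PGC/ERR reporter cell line, 2,000 cells per well, incubated 6 h at 37 C before 23 nL compound in DMSO was added. After 18 h at 37 C, One-Glo luminescence read following 30 min at room temperature.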

The nature of assay [19]: qHTS assay to identify small molecule antagonists of the estrogen related receptor (ERR) signaling pathway from Tox21 library (AID 1224848). Further: nearly all actives have a fitted effect of over 50% in size. Further: potency means the concentration at half of the fitted maximal effect. In outline:
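ERR reporter cell line (from NTP) seeded 2,000 cells/well, rested 6 h at 37 C/5% CO2, then pin-dosed with compounds in DMSO. After 18 h at 37 C, ONE-Glo added; luminescence read after 30 min at room temperature.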

Assay [20] is described as follows: qHTS assay to identify small molecule agonists of the estrogen related receptor (ERR) signaling pathway from Tox21 library (AID 1224849; calls by dose curve; further: nearly all actives have a fitted effect of over 15% in size). Particulars: ERR reporter cell line, ONE-Glo luciferase, 18 h; at 92.4 µM (top of the series). Summed up:
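Six hours post-seeding at 37 C/5% CO2, ERR cells receive DMSO-solubilised compounds; after 18 h at 37 C, ONE-Glo reagent is applied and luminescence recorded.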

SMILES strings stand for the structures. Several values for one entry are separate records, joined by “and”; a condition that tells them apart may be missing. Identical values can stand only once. Values without a mark were called inactive. Records with an inconclusive call do not appear. Activity calls are given as the source filed them. Unless noted, the call rests on the fitted dose curve; in most records, active means well fitted curve in the direction sought with a large enough effect in the repeat runs; inconclusive means weak or mixed curves; inactive means no such curve, though single readings can be large; an effect the other way counts as inactive or inconclusive.
On the % scale 0 is the no-effect control and ±100 the full control effect.

Chain of Nuclear receptor subfamily 1 group I member 3 (Homo sapiens) (Q14994 whole entry, looked up): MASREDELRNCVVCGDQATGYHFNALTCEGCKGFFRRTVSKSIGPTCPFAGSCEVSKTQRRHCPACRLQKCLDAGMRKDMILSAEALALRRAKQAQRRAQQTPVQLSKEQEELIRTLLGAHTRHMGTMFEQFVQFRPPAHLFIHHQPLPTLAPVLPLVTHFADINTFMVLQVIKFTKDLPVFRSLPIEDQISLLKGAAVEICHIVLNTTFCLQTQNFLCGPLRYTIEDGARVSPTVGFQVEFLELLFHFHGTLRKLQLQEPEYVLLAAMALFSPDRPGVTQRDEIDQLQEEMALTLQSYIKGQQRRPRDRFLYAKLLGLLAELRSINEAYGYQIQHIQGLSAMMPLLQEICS
Chain of Thyrotropin receptor (Homo sapiens) (P16473 whole entry, looked up): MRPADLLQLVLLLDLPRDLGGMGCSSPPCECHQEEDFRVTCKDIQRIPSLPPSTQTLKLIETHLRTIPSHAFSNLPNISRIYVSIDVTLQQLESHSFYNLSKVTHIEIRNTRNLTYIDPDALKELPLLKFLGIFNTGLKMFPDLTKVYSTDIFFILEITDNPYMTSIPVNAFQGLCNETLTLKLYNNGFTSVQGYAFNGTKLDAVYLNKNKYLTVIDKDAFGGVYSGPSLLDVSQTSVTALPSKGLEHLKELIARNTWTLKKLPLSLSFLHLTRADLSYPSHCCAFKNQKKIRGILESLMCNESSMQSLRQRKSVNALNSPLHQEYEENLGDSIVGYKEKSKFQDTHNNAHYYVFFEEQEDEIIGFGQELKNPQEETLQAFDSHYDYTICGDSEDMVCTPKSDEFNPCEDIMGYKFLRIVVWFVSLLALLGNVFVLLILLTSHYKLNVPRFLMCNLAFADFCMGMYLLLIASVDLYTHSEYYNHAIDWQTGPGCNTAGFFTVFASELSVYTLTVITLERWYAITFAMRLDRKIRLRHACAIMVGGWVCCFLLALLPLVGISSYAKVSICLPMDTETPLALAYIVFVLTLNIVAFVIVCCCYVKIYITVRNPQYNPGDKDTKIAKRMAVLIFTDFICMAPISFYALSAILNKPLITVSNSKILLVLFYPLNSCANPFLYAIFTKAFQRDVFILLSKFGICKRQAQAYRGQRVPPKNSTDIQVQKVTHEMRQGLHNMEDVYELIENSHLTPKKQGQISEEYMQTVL

`Cc1ccccc1O`: the Potency entry in [1], in assay [2], in assay [3], in assay [4], in [5] and in [6] was “inactive” throughout. In addition, the Potency entry in [7], in assay [9], in assay [11], in assay [12] and in assay [14] was “inactive” throughout. Besides, the call in [8], in assay [10], in [13], in assay [15] and in [16] was inactive.
Turning to `Cn1cc(-c2ccccc2)c(=O)c(-c2cccc(C(F)(F)F)c2)c1`, the Potency result in assay [1], in assay [2], in assay [3], in assay [4], in [17] and in assay [5] was “inactive” in each case. The Potency result in assay [6], in assay [7], in [9], in [19], in assay [11] and in [12] was “inactive” each time. In [14], the Potency entry was “inactive”. Moreover, the outcome in [18], in [8], in [10], in assay [13], in assay [15] and in assay [16] was inactive. For the same compound, the activity change, positive = activation in assay [20] was -9.79% and -18.6%.
Take `CCOP(OCC)OCC`: the Potency result in assay [1], in [2], in assay [3], in [4], in assay [6] and in assay [7] was “inactive” in each case. Further, the Potency entry in assay [9], in assay [11], in assay [12] and in assay [14] was “inactive” each time. Further, the compound was called inactive in assay [8], in assay [10], in assay [15] and in assay [16].
For `CC(C)(C)OOC(=O)c1ccccc1`, the Potency result in assay [1], in assay [2], in assay [3], in assay [4], in assay [6] and in assay [7] was “inactive” each time. Besides, the Potency entry in [9], in [11], in [12] and in [14] was “inactive” in each case. Besides, the compound was called inactive in assay [8], in assay [10], in assay [13], in assay [15] and in [16].
With `O=C1CCCN1`, the Potency entry in [1], in assay [2], in assay [3], in assay [5], in [6] and in [7] was “inactive” in each case. The Potency entry in assay [11], in [12] and in [14] was “inactive” in each case. Besides, the result in assay [8], in assay [10], in assay [15] and in [16] was inactive.
Regarding `O=C(O)c1ccccn1`, the Potency entry in assay [1], in assay [2], in [3], in assay [6], in [7] and in [11] was “inactive” throughout. The Potency result in assay [12] and in assay [14] was “inactive” throughout. Besides, the compound was called inactive in [8], in [10], in assay [13], in assay [15] and in [16].
Regarding `CN=C=S`, the Potency result in assay [2], in assay [3], in assay [4], in assay [17], in assay [5] and in assay [6] was “inactive” throughout. For the same compound, the Potency entry in [7], in assay [9], in assay [19], in [11], in assay [12] and in [14] was “inactive” each time. The compound was called inactive in assay [18], in assay [8], in [10], in assay [13], in assay [15] and in assay [16]. Further, the activity change, positive = activation in assay [20] is 0.382% and 8.43%.
For `CCc1cccc(C)c1N(C(=O)CCl)C(C)COC` (stereo not drawn), the Potency result in [1], in assay [2], in [5], in assay [6], in assay [7] and in [9] was “inactive” throughout. Further, the Potency result in assay [11], in assay [12] and in [14] was “inactive” in each case. For the same compound, the Potency in assay [3] was 25.7 µM (active) and 15.4 µM (active); in assay [17], 45.8 µM (active) and 24.3 µM (active); in [19], 51.3 µM (active) and 54.5 µM (active). In addition, the call in [18], in [8], in [10], in assay [15] and in assay [16] was inactive. In addition, the activity change, positive = activation in assay [20] was -45.5% and -42%.
